Measured values taken from PubChem BioAssay (NCI).
The panel holds about 79,000 compounds, 15% with a hit somewhere; the sample as a whole holds those more often. Unmarked numbers belong to inactive results. The source made the active and inactive calls. Cut-off read from the data, not from the text of the source: active = growth inhibition above about 70%; inactive = the rest.

Assay: NCI Yeast Anticancer Drug Screen. Data for the mec2-1 strain (AID 157)
Conditions: S. cerevisiae mec2-1 strain, active compounds read high
Method: Growth inhibition of yeast strains with defined genetic alterations is measured as a screen for potential anti-cancer activity. Selected strains with alterations in DNA damage repair or cell cycle control were exposed to compounds and growth inhibition was measured relative to vehicle treated controls. The strain used in this assay is mec2-1

[1] = at 5.0 µM (retest, dose inferred, filed as 0.5)
[2] = at 50.0 µM (retest, dose inferred, filed as 5.0)

O=[N+]([O-])/C(C(Cl)=C(Cl)Cl)=C1/OCCS1
growth inhibition (at 1.2 µM): 24% | growth inhibition (at 3.7 µM): 55% | growth inhibition [1]: 11% | growth inhibition (at 11.0 µM): 97% (active) | growth inhibition (at 33.0 µM): 98% (active) | growth inhibition [2]: 100% (active) | growth inhibition (at 50.0 µM): 93.6% (active) | growth inhibition (at 100.0 µM): 98% (active)

CN=C(N)N/N=C(\C)c1ccc2oc3ccc(/C(C)=N/NC(N)=NC)cc3c2c1
growth inhibition (at 1.2 µM): -11% | growth inhibition (at 3.7 µM): -9% | growth inhibition [1]: 15% | growth inhibition (at 11.0 µM): 15% | growth inhibition (at 33.0 µM): 98% (active) | growth inhibition [2]: 99% (active) | growth inhibition (at 50.0 µM): 93.6% (active) | growth inhibition (at 100.0 µM): 98% (active)

Nc1nc2c(c(=O)[nH]1)NC(CCNc1ccc(C(=O)O)cc1)CN2 (stereo not given)
growth inhibition (at 1.2 µM): -1% | growth inhibition (at 3.7 µM): 2% | growth inhibition [1]: 7% | growth inhibition (at 11.0 µM): 4% | growth inhibition (at 33.0 µM): 2% | growth inhibition [2]: 18% | growth inhibition (at 50.0 µM): -35.5% | growth inhibition (at 100.0 µM): -13%

COc1ccc(N2C(=O)CC(Cl)C2=O)cc1 (stereo not given)
growth inhibition (at 1.2 µM): -7% | growth inhibition (at 3.7 µM): -5% | growth inhibition [1]: -44% | growth inhibition (at 11.0 µM): -6% | growth inhibition (at 33.0 µM): 64% | growth inhibition [2]: 36% | growth inhibition (at 50.0 µM): 99.5% (active) | growth inhibition (at 100.0 µM): 100% (active)

COC(=O)c1ccc2c(c1)Cc1ccccc1-2
growth inhibition (at 1.2 µM): -4% | growth inhibition (at 3.7 µM): 1% | growth inhibition [1]: -12% | growth inhibition (at 11.0 µM): -12% | growth inhibition (at 33.0 µM): -3% | growth inhibition [2]: -4% | growth inhibition (at 50.0 µM): 39% | growth inhibition (at 100.0 µM): 1%
